We go through 38 molecules from PubChem BioAssay AID624255 (Broad Institute, 2012).

Usually inhibition stands for the drop in the measured response relative to a control, in per cent.

Hit rate of the full screen: of about 77,000 compounds, about 4,600 (6%) were called active. Inconclusive results (about 1%) are left out. The entries come from a sample that favours actives as a whole. Values without a mark were called inactive.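 How the source made its calls: active means mean inhibition above about 93%, with at least 55% of replicates each passing it (limit read from the data, passing the limit was not always enough); inconclusive means only one of those two conditions holds; inactive means neither condition holds.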

This assay in a line: growth inhibition of T. cruzi in host fibroblasts – cell-based, beta-gal Tulahuen parasites, NIH3T3 host, luminescence, primary screen (AID 624255). Particulars: T. cruzi beta-gal in NIH3T3, GalScreen luminescence, 90 h; at 8.34 µM; hits give high values.
As to `COc1ccccc1NC(=O)N1C[C@H](O)COC[C@H]2O[C@H](CC(=O)NCCc3ccccc3)CC[C@@H]21`, the inhibition is -5.34%.
Consider `C[C@@H]1CN([C@@H](C)CO)C(=O)c2c(c3ccccc3n2C)-c2ccccc2CO[C@@H]1CN(C)S(=O)(=O)c1ccc(F)cc1`, for which the inhibition is -18%.
In the case of `CC(=O)N1CCCCN2[C@H](C1)[C@@H](c1ccc(-c3ccc(F)cc3)cc1)[C@@H]2CO` it was 71%.
Under `N#C[C@H]1[C@@H](c2ccc(C#CC3CCCC3)cc2)[C@H](CO)N1C(=O)Nc1ccc(F)cc1` stands 92.8%.
In the case of `COc1ccc(CN(C)C[C@H]2Oc3ccc(NC(=O)Cc4ccccc4)cc3CC(=O)N([C@@H](C)CO)C[C@@H]2C)cc1`, the inhibition was 74%.
In the case of `O=C(C[C@@H]1C[C@@H]2c3cc(NC(=O)CC4CC4)ccc3O[C@@H]2[C@@H](CO)O1)NCCN1CCCCC1` it was -43.9%.
In the case of `Cc1cccc(-c2ccc([C@H]3[C@H](CO)N4CCCCN(S(=O)(=O)c5cn(C)cn5)C[C@@H]34)cc2)c1` it was 41.5%; in that of `C[C@@H](O)C#Cc1ccc([C@@H]2[C@H]3CN(C(=O)c4ccc5c(c4)OCO5)CCCCN3[C@H]2CO)cc1`, 71.8%; in that of `COCC(=O)Nc1ccc2c(c1)C(=O)N(C)[C@H]1CC[C@H](CC(=O)Nc3ccccc3)O[C@H]1CO2`, 43.2%.
Under `CN(C)C(=O)c1ccc(-c2ccc([C@H]3[C@@H](CO)N4CCCCN(CC5CC5)C[C@H]34)cc2)cc1` stands 108% (active).
As to `CC(C)C#Cc1ccc([C@@H]2[C@@H](CO)N3CCCCN(C(=O)c4ccc5c(c4)OCO5)C[C@H]23)cc1`, the inhibition is 67.5%.
In the case of `CCC(=O)Nc1ccc2c(c1)C(=O)N(C)[C@@H]1CC[C@@H](CC(=O)NCCc3ccccc3)O[C@H]1CO2` it was 49.1%; in that of `OC[C@H]1[C@H](c2ccc(-c3ccccc3F)cc2)[C@H]2CN(Cc3cncnc3)CCCCN21`, 69.5%.
In the case of `COc1ccc(S(=O)(=O)Nc2ccc3c(c2)C(=O)N([C@@H](C)CO)C[C@H](C)[C@H](CN(C)Cc2ccc(C(F)(F)F)cc2)OCCCC[C@@H](C)O3)cc1` it was 63.1%.
In the case of `C[C@@H]1CN([C@@H](C)CO)C(=O)Cc2cc(NC(=O)Cc3ccccc3)ccc2O[C@@H]1CN(C)Cc1ccc(Oc2ccccc2)cc1`, the inhibition is 12.2%.
Under `O=C(Nc1ccc(Cl)cc1)N1C[C@@H]2[C@H](c3ccccc31)[C@@H](CO)N2C(=O)c1cccnc1` stands -10.9%.
On to `C[C@H]1CN([C@@H](C)CO)C(=O)Cc2cc(NS(=O)(=O)c3ccccc3)ccc2O[C@@H]1CN(C)Cc1ccc(C(=O)Nc2ccccc2N)cc1`, for which the inhibition is 21.9%.
In the case of `C[C@@H]1CN([C@@H](C)CO)C(=O)c2cc(NC(=O)Nc3cccc4ccccc34)ccc2O[C@H]1CN(C)Cc1ccc(Cl)c(Cl)c1` it was 97.7% (active); in that of `CCC(=O)N(C)C[C@H]1Oc2ncc(-c3ccc(C#N)cc3)cc2C(=O)N([C@@H](C)CO)C[C@H]1C`, 51.9%; in that of `COCC(=O)Nc1ccc2c(c1)C(=O)N(C)C[C@@H](OC)[C@@H](C)CN(CC1CCCCC1)[C@@H](C)CO2`, 5.52%.
Under `Cc1ccc(S(=O)(=O)N(C)C[C@@H]2OCCCC[C@@H](C)Oc3ccc(NC(=O)C4CCCCC4)cc3C(=O)N([C@H](C)CO)C[C@H]2C)cc1` stands 24%; under `C[C@H](CO)N1C[C@H](C)[C@H](CN(C)C(=O)Nc2cccc3ccccc23)Oc2ncc(C#Cc3ccccc3)cc2C1=O`, 122% (active).
In the case of `C[C@@H]1CN([C@H](C)CO)C(=O)c2cc(NS(=O)(=O)c3cccs3)ccc2O[C@@H](C)CCCCO[C@H]1CN(C)Cc1ccc(C(F)(F)F)cc1` it was 97.6% (active).
With `C[C@@H]1CN([C@H](C)CO)C(=O)c2cc(C#CCN(C)C)cnc2O[C@H]1CN(C)C(=O)NC1CCCC1`, the inhibition was -10.7%.
Under `C[C@@H]1CN([C@H](C)CO)S(=O)(=O)c2ccc(C#CC(C)(C)O)cc2O[C@@H]1CN(C)Cc1ccccc1` stands 34.1%; under `Cc1ccccc1S(=O)(=O)N[C@@H]1CC[C@@H](CCNS(=O)(=O)c2cccc(F)c2)O[C@H]1CO`, 22%.
In the case of `O=C(C[C@H]1CC[C@H]2[C@@H](COC[C@H](O)CN2S(=O)(=O)c2cccc(Cl)c2)O1)Nc1ccccc1` it was 11.3%; in that of `CC(C)CC#Cc1cnc2c(c1)C(=O)N([C@H](C)CO)C[C@H](C)[C@H](CN(C)C(=O)Nc1ccccc1F)O2`, 53.1%; in that of `O=C(C[C@@H]1C[C@H]2c3cc(NC(=O)Nc4ccccc4)ccc3O[C@H]2[C@@H](CO)O1)NCc1cccnc1`, -4.79%.
In the case of `COC(=O)C[C@@H]1CC[C@@H]2[C@H](COc3ccc(NC(=O)c4ccccc4OC)cc3C(=O)N2C)O1` it was 44.4%; in that of `C[C@@H]1CCCCO[C@H](CN(C)S(=O)(=O)c2ccc(Cl)cc2)[C@H](C)CN([C@@H](C)CO)C(=O)c2cc(NS(=O)(=O)c3cccs3)ccc2O1`, 110% (active).
On to `C[C@H]1CCCCO[C@@H](CN(C)C(=O)Cc2ccccc2)[C@@H](C)CN([C@@H](C)CO)C(=O)c2cc(NC(=O)c3ccccc3)ccc2O1`, for which the inhibition was 33.7%.
Under `O=C(Nc1ccccc1F)N1CCCCN2[C@H](CO)[C@@H](c3ccc(-c4cccnc4)cc3)[C@H]2C1` stands 104% (active).
In the case of `COc1ccc(-c2ccc3c(c2)[C@H]2[C@H](CCN2C(=O)c2ccc4c(c2)OCO4)[C@@H](CO)N3)cc1` it was 13.9%; in that of `O=C(C[C@@H]1CC[C@@H]2[C@H](COC[C@H](O)CN2S(=O)(=O)c2ccc(F)cc2)O1)NCc1ccc(Cl)c(Cl)c1`, 54.2%.
In the case of `CC(=O)N1[C@H](CO)[C@H]2c3ccccc3N(C(=O)c3ccc(F)cc3)C[C@H]21` it was 14.7%; in that of `C[C@H]1CN([C@@H](C)CO)C(=O)c2c(c3ccccc3n2C)-c2ccccc2CO[C@H]1CN(C)S(=O)(=O)c1ccc(C#N)cc1`, 29.4%.
`C[C@H](CO)N1C[C@H](C)[C@@H](CN(C)C(=O)C2CCCCC2)Oc2cc(-c3ccccc3)ccc2S1(=O)=O`: the inhibition was 103% (active).
